According to the supplement of paper PMC6555819:

What was measured:
Experiment in all cases: PBM binding z-score (relative to random genomic background probes); higher = stronger binding; sequences stand for … in GC…GCGATTGACAGCGTAGAATGAAGG
[1] = tested on: FXR:RXRa (NR concentration 270 nM, RXRa partner concentration 90 nM)
How it was run: (§1)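 Custom Agilent 4×180K protein-binding microarrays carried double-stranded probes, each with a 34-nt variable region. These regions held direct-repeat seeds, single-nucleotide variants, half-site ablations and random human genomic background sequences. Ligand-free nuclear receptor dimers were incubated on the arrays for 1 h, antibodies against each partner (one per run) detected binding, and scanned fluorescence was regression-normalized. Binding z-scores take the random background probes as reference.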

[2] = tested on: LXRa:RXRa (NR concentration 270 nM, RXRa partner concentration 90 nM)
How it was run: as §1

[3] = tested on: LXRa homodimer (NR concentration 270 nM)
How it was run: as §1

[4] = tested on: LXRb:RXRa (NR concentration 270 nM, RXRa partner concentration 90 nM)
How it was run: as §1

[5] = tested on: LXRb homodimer (NR concentration 270 nM)
How it was run: as §1

[6] = tested on: PPARa:RXRa (NR concentration 270 nM, RXRa partner concentration 90 nM)
How it was run: as §1

[7] = tested on: PPARg:RXRa (NR concentration 180 nM, RXRa partner concentration 90 nM)
How it was run: as §1

[8] = tested on: PPARg:RXRa 270nM:90nM, anti-RXR (NR concentration 270 nM, RXRa partner concentration 90 nM)
How it was run: as §1

[9] = tested on: PPARg:RXRa 30nM:10nM, anti-RXR (NR concentration 30 nM, RXRa partner concentration 10 nM)
How it was run: as §1

[10] = tested on: PPARg:RXRa 90nM:30nM, anti-RXR (NR concentration 90 nM, RXRa partner concentration 30 nM)
How it was run: as §1

[11] = tested on: PPARg:RXRa DBDmut IVT, anti-RXR (DBD mutation: RXRa K156A/R161A, NR concentration 270 nM, RXRa partner concentration 90 nM)
How it was run: as §1

[12] = tested on: PPARg:RXRa IVT, anti-PPARg (NR concentration 270 nM, RXRa partner concentration 90 nM)
How it was run: as §1

[13] = tested on: PPARg DBDmut:RXRa IVT, anti-PPARg (DBD mutation: PPARg1 K132A/R137A, NR concentration 270 nM, RXRa partner concentration 90 nM)
How it was run: as §1

[14] = tested on: PPARg DBDmut IVT, anti-PPARg (DBD mutation: PPARg1 K132A/R137A, NR concentration 270 nM)
How it was run: as §1

[15] = tested on: PPARg homodimer (NR concentration 180 nM)
How it was run: as §1

[16] = tested on: PXR:RXRa (NR concentration 270 nM, RXRa partner concentration 90 nM)
How it was run: as §1

[17] = tested on: PXR homodimer (NR concentration 270 nM)
How it was run: as §1

[18] = tested on: RARa:RXR (NR concentration 270 nM, RXRa partner concentration 90 nM)
How it was run: as §1

[19] = tested on: RARa homodimer (NR concentration 270 nM)
How it was run: as §1

[20] = tested on: RARb:RXRa (NR concentration 270 nM, RXRa partner concentration 90 nM)
How it was run: as §1

Row | Sequence | PBM binding z-score [1] | PBM binding z-score [2] | PBM binding z-score [3] | PBM binding z-score [4] | PBM binding z-score [5] | PBM binding z-score [6] | PBM binding z-score [7] | PBM binding z-score [8] | PBM binding z-score [9] | PBM binding z-score [10] | PBM binding z-score [11] | PBM binding z-score [12] | PBM binding z-score [13] | PBM binding z-score [14] | PBM binding z-score [15] | PBM binding z-score [16] | PBM binding z-score [17] | PBM binding z-score [18] | PBM binding z-score [19] | PBM binding z-score [20]
1 | ATATGTAGATTAAGGGTCATTCAGGTTGGTTCGC | 3.93 | 4.24 | 3.27 | 3.96 | 1.38 | 4.74 | 6.74 | 6.77 | 6.28 | 7.43 | 1.15 | 3.34 | 1.32 | 1.38 | 3.29 | 4.89 | 2.6 | 4.45 | 2.24 | 2.88
2 | ATCTCTAGGTAACCAAGTTCCGTGAATGCCGAAC | -0.0612 | 0.165 | 0.165 | 0.157 | 0.617 | 0.45 | 0.308 | 0.331 | -0.073 | 0.181 | 3.6 | 2.9 | 0.664 | 0.557 | 0.453 | 0.03 | 0.0548 | 0.264 | 0.19 | 0.435
3 | CCTGCTGGGCCAAGGTCATTGATCAGTCAAAGCA | 3.6 | 3.06 | 0.626 | 2.99 | -0.84 | 3.64 | 1.23 | 2.56 | -0.0774 | 1.46 | 0.105 | 1.18 | -1.48 | -1.47 | 2.84 | 3.79 | 1.84 | 3.92 | -0.536 | 3.48
4 | CCTGCTAGGTCAATAGTCAGCTAAAGCAGCTCGC | 2.43 | 1.66 | -0.401 | 0.931 | 0.148 | 2.28 | 2.33 | 2.95 | 0.219 | 1.9 | 3.97 | 3.08 | -0.361 | -0.649 | 0.586 | 0.324 | -0.908 | 0.911 | -1.08 | 3.45
5 | CCTTACGGGTCACCGACAGGTTATAGCATTTGGA | 6.22 | 4.88 | 0.46 | 3.96 | -0.223 | 5.69 | 6.3 | 5.64 | 2.16 | 4.6 | 2.51 | 4.22 | 0.292 | 0.016 | 3.32 | 4.11 | -0.087 | 5.27 | 0.277 | 4.52
6 | CTACCAAGGTGAACCAGGTCGTTGATTACTATTC | 0.862 | 1.52 | -0.0698 | 1.8 | -0.718 | 2.61 | 1.19 | 1.54 | 0.0677 | 0.58 | 2.39 | 3.12 | -0.252 | 0.258 | 1.51 | 1.93 | 0.659 | 2.14 | -0.266 | 1.92
7 | GCATATAGGCAATACAAGGTGAAAGTCCGATTGT | 0.177 | 0.0524 | -0.175 | 0.343 | -0.636 | 1.12 | 0.804 | 0.669 | 0.415 | 0.712 | 1.94 | 1.46 | 0.326 | -0.0602 | -0.222 | 0.231 | 0.012 | 0.876 | -0.301 | 0.172
8 | ACAACGAGGGCACGCTGAGTTGATAGCAGAGTAG | 0.762 | 0.503 | -0.519 | 0.00813 | -0.476 | 1.58 | 1.65 | 1.19 | 0.248 | 0.944 | 3.61 | 3.13 | 0.767 | 0.323 | 0.345 | 1.22 | 0.145 | 0.573 | -0.791 | 2.63
9 | TCTGCTAGGTCAAGGATGGTCAGCTAATCTGCTA | 2.86 | 2.82 | -0.0468 | 1.48 | -0.198 | 3.12 | 2.01 | 3.21 | 2.02 | 2.71 | 4.19 | 4.08 | -0.492 | 0.24 | 0.578 | 1.23 | -0.697 | 2.26 | -0.712 | 3.97
10 | TAGCCTAGGTCATGCGGGCCAGGATAGTGTCGGC | 3.94 | 2.96 | 0.218 | 1.4 | -0.35 | 3.42 | 2.26 | 2.41 | 0.605 | 1.56 | 1.52 | 3 | -0.00181 | -0.781 | 0.191 | 1.29 | -0.269 | 1.89 | -0.855 | 3.74
11 | CCTATTAGTTGACCATAAGGGCACCCGAAGCTCG | 0.765 | 0.567 | 0.422 | 0.491 | 0.755 | 0.457 | 0.534 | 0.375 | 0.138 | 0.172 | -0.198 | 0.504 | 0.132 | 0.825 | 1.88 | 0.521 | 0.781 | 0.981 | 1.56 | 1.2
12 | CCTAGTTGGTCGAGGTCACACACGCTATAGGTAC | 4.44 | 4.08 | 2.35 | 3.65 | 0.632 | 4.31 | 2.86 | 3.39 | 0.788 | 2.21 | 1.44 | 3.16 | 1.31 | -0.295 | 3.81 | 5.08 | 3.73 | 5.08 | 1.8 | 3.63
13 | GCGGCTGGGGCAAAGCAGGTTACCATAAGGTTGG | 0.63 | 0.104 | -0.673 | 0.159 | -0.912 | 0.636 | 0.139 | -0.304 | -0.825 | -0.577 | 0.344 | 0.597 | -2.01 | -1.49 | -0.191 | 0.338 | -0.584 | 0.776 | -1.18 | 1.07
14 | CCTACTGCGCCACGAAAGGTCATTGATTCAGTGA | 3.86 | 5.05 | 5.64 | 4.54 | 2 | 4.35 | 1.08 | 3.21 | 0.979 | 1.98 | 0.564 | 1.65 | 1.03 | 0.0242 | 4.6 | 5.41 | 2.88 | 5.88 | 2.27 | 3.86
